Measured values reported in PubChem BioAssay AID1159580 (chemical genetic matrix, 2015).
Out of some 5,500 compounds screened, about 2,000 (36%) were called active. Another 18% or so got no clear call; they are omitted. Rule as the data show it: active = normalized growth mostly below about 0.91 (no sharp cut-off); inconclusive = no clear call, values can overlap the other calls; inactive = mostly above about 0.92. Some of the results follow.

Experiment: chemical genetic growth profiling, strain panel (AID 1159580);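 also: tested at 20 µM; growth read once vehicle control cultures reached saturation at 30 °C; 1 = growth at the plate median or of vehicle wells; lower values mean less growth of the strain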
Conditions: growth OD

Measured: normalized growth

C=NC(C(=O)NC1C(=O)N2C1SC(C)(C)C2C(=O)O)c1ccccc1 (configuration not stated)
inactive: S. cerevisiae deletion strains, locus YJR075W, strain HOC1, stronger effect = lower value 0.991 | S. cerevisiae deletion strains, locus YKL009W, strain mrt4, stronger effect = lower value 1.02 | S. cerevisiae deletion strains, locus YKL068W, stronger effect = lower value 1.02 | S. cerevisiae deletion strains, locus YKL085W, strain MDH1 (second series), stronger effect = lower value 1.04 | S. cerevisiae deletion strains, locus YKL085W, strain MDH1, stronger effect = lower value 1.04 | S. cerevisiae deletion strains, locus YKL160W, strain elf1, stronger effect = lower value 0.98 | S. cerevisiae deletion strains, locus YKL190W, strain CNB1, stronger effect = lower value 1.01 | S. cerevisiae deletion strains, locus YKR001C, strain vps1, stronger effect = lower value 1.02 | S. cerevisiae deletion strains, locus YKR026C, strain gcn3, stronger effect = lower value 0.999 | S. cerevisiae deletion strains, locus YKR091W, strain srl3, stronger effect = lower value 0.999 | S. cerevisiae deletion strains, locus YLL001W, strain dnm1, stronger effect = lower value 0.943 | S. cerevisiae deletion strains, locus YLL026W, stronger effect = lower value 1.01 | S. cerevisiae deletion strains, locus YLL041C, strain sdh2, stronger effect = lower value 0.996 | S. cerevisiae deletion strains, locus YLR027C, strain aat2, stronger effect = lower value 1.02 | S. cerevisiae deletion strains, locus YLR039C, strain RIC1, stronger effect = lower value 1.03 | S. cerevisiae deletion strains, locus YLR058C, strain SHM2, stronger effect = lower value 1.01 | S. cerevisiae deletion strains, locus YLR102C, strain apc9, stronger effect = lower value 1.02 | S. cerevisiae deletion strains, locus YLR113W, strain HOG1, stronger effect = lower value 1.01 | S. cerevisiae deletion strains, locus YLR221C, strain rsa3, stronger effect = lower value 1.06 | S. cerevisiae deletion strains, locus YLR258W, strain gsy2, stronger effect = lower value 1.01 | S. cerevisiae deletion strains, locus YLR262C, strain YPT6 (second series), stronger effect = lower value 1.01 | S. cerevisiae deletion strains, locus YLR262C, strain YPT6, stronger effect = lower value 1.06 | S. cerevisiae deletion strains, locus YLR268W, strain sec22, stronger effect = lower value 1.01 | S. cerevisiae deletion strains, locus YLR320W, strain mms22, stronger effect = lower value 1.07 | S. cerevisiae deletion strains, locus YLR330W, strain CHS5, stronger effect = lower value 1.01 | S. cerevisiae deletion strains, locus YLR342W, strain FKS1 (second series), stronger effect = lower value 1.03 | S. cerevisiae deletion strains, locus YLR342W, strain FKS1, stronger effect = lower value 1.02 | S. cerevisiae deletion strains, locus YLR357W, strain rsc2, stronger effect = lower value 0.912 | S. cerevisiae deletion strains, locus YLR370C, strain arc18, stronger effect = lower value 1.01 | S. cerevisiae deletion strains, locus YLR371W, strain rom2, stronger effect = lower value 1.02 | S. cerevisiae deletion strains, locus YLR384C, strain iki3, stronger effect = lower value 0.999 | S. cerevisiae deletion strains, locus YLR418C, strain cdc73, stronger effect = lower value 1.02 | S. cerevisiae deletion strains, locus YML016C, strain PPZ1, stronger effect = lower value 1.01 | S. cerevisiae deletion strains, locus YML032C, strain rad52, stronger effect = lower value 1.02 | S. cerevisiae deletion strains, locus YML120C, strain ndi1, stronger effect = lower value 0.972 | S. cerevisiae deletion strains, locus YML124C, strain tub3, stronger effect = lower value 1.01 | S. cerevisiae deletion strains, locus YMR058W, strain fet3, stronger effect = lower value 0.987 | S. cerevisiae deletion strains, locus YMR078C, strain ctf18, stronger effect = lower value 1.01 | S. cerevisiae deletion strains, locus YMR125W, strain sto1, stronger effect = lower value 0.929 | S. cerevisiae deletion strains, locus YMR129W, stronger effect = lower value 1 | S. cerevisiae deletion strains, locus YMR205C, strain PFK2, stronger effect = lower value 0.982 | S. cerevisiae deletion strains, locus YMR223W, strain ubp8, stronger effect = lower value 1.02 | S. cerevisiae deletion strains, locus YMR231W, strain pep5, stronger effect = lower value 1.01 | S. cerevisiae deletion strains, locus YMR263W, strain SAP30, stronger effect = lower value 1.01 | S. cerevisiae deletion strains, locus YMR307W, strain GAS1, stronger effect = lower value 0.993 | S. cerevisiae deletion strains, locus YNL067W, strain RPL9B, stronger effect = lower value 0.996 | S. cerevisiae deletion strains, locus YNL071W, strain lat1, stronger effect = lower value 0.998 | S. cerevisiae deletion strains, locus YNL128W, strain TEP1, stronger effect = lower value 1 | S. cerevisiae deletion strains, locus YNL153C, strain GIM3, stronger effect = lower value 1.01 | S. cerevisiae deletion strains, locus YNL183C, strain NPR1, stronger effect = lower value 0.944 | S. cerevisiae deletion strains, locus YNL209W, strain ssb2, stronger effect = lower value 0.994 | S. cerevisiae deletion strains, locus YNL233W, strain BNI4, stronger effect = lower value 1.02 | S. cerevisiae deletion strains, locus YNL248C, strain rpa49, stronger effect = lower value 0.975 | S. cerevisiae deletion strains, locus YNL250W, strain rad50, stronger effect = lower value 1.01 | S. cerevisiae deletion strains, locus YNL271C, strain bni1, stronger effect = lower value 1.02 | S. cerevisiae deletion strains, locus YNL298W, strain CLA4, stronger effect = lower value 1.02 | S. cerevisiae deletion strains, locus YNL307C, strain MCK1, stronger effect = lower value 1.02 | S. cerevisiae deletion strains, locus YNL322C, strain KRE1 (second series), stronger effect = lower value 0.991 | S. cerevisiae deletion strains, locus YNL322C, strain KRE1, stronger effect = lower value 1.01 | S. cerevisiae deletion strains, locus YNR049C, strain mso1, stronger effect = lower value 0.998 | S. cerevisiae deletion strains, locus YNR052C, strain pop2, stronger effect = lower value 1.02 | S. cerevisiae deletion strains, locus YOL006C, strain TOP1, stronger effect = lower value 1.05 | S. cerevisiae deletion strains, locus YOL012C, strain htz1 0.974 | S. cerevisiae deletion strains, locus YOL147C, strain pex11, stronger effect = lower value 1.01 | S. cerevisiae deletion strains, locus YOR001W, strain rrp6, stronger effect = lower value 1.03 | S. cerevisiae deletion strains, locus YOR061W, strain CKA2, stronger effect = lower value 1.02 | S. cerevisiae deletion strains, locus YOR069W, strain VPS5, stronger effect = lower value 1.01 | S. cerevisiae deletion strains, locus YOR070C, strain gyp1, stronger effect = lower value 1.03 | S. cerevisiae deletion strains, locus YOR080W, strain dia2, stronger effect = lower value 1 | S. cerevisiae deletion strains, locus YOR083W, strain WHI5, stronger effect = lower value 0.989 | S. cerevisiae deletion strains, locus YOR106W, strain vam3, stronger effect = lower value 0.947 | S. cerevisiae deletion strains, locus YOR136W, strain idh2, stronger effect = lower value 1.02 | S. cerevisiae deletion strains, locus YOR144C, strain elg1, stronger effect = lower value 1.01 | S. cerevisiae deletion strains, locus YOR184W, strain ser1, stronger effect = lower value 1.05 | S. cerevisiae deletion strains, locus YOR231W, strain MKK1, stronger effect = lower value 1 | S. cerevisiae deletion strains, locus YOR265W, strain rbl2, stronger effect = lower value 1 | S. cerevisiae deletion strains, locus YOR270C, strain vph1, stronger effect = lower value 0.993 | S. cerevisiae deletion strains, locus YOR290C, strain snf2, stronger effect = lower value 0.95 | S. cerevisiae deletion strains, locus YOR316C, strain cot1, stronger effect = lower value 1.01 | S. cerevisiae deletion strains, locus YPL051W, strain arl3, stronger effect = lower value 1 | S. cerevisiae deletion strains, locus YPL055C, strain LGE1, stronger effect = lower value 1.02 | S. cerevisiae deletion strains, locus YPL078C, strain atp4, stronger effect = lower value 0.957 | S. cerevisiae deletion strains, locus YPL106C, strain sse1, stronger effect = lower value 0.983 | S. cerevisiae deletion strains, locus YPL240C, strain hsp82, stronger effect = lower value 1.01 | S. cerevisiae deletion strains, locus YPL241C, strain CIN2, stronger effect = lower value 1.01 | S. cerevisiae deletion strains, locus YPL256C, strain CLN2, stronger effect = lower value 0.994 | S. cerevisiae deletion strains, locus YPR119W, strain clb2, stronger effect = lower value 1 | S. cerevisiae deletion strains, locus YPR141C, strain kar3, stronger effect = lower value 1.01 | S. cerevisiae deletion strains, locus YPR163C, strain tif3, stronger effect = lower value 1.02 | S. cerevisiae deletion strains, locus YPR167C, strain met16, stronger effect = lower value 1.02 | S. cerevisiae deletion strains, strain wtn01, stronger effect = lower value 1.01 | S. cerevisiae strains, strain wild type, stronger effect = lower value 1.01
